Test results published in PubChem BioAssay AID602293 (National Center for Advancing Translational Sciences (NCATS), 2012).
Screen size: about 1,300 compounds; about 30 (2%) were called active. Roughly 10% stayed inconclusive and do not appear here. This is one part of a sample in which actives are shown more often than they occur. Calls come from the whole dose curve; as a rule, active = well fitted inhibition curve with a large enough effect; inconclusive = small, poorly fitted or top-dose-only effect; inactive = flat fitted curve, though single readings scatter.

Assay: qHTS for antagonists of the Thyroid Stimulation Hormone Receptor: Hit Validation in HTRF Activity in a Luteinizing Hormone Receptor Cell Line
Details: LHR-expressing cell line, cAMP HTRF, antagonist mode; series mostly up to 58 µM; activity change, negative = inhibition: at the top concentration
Text: The thyroid-stimulating hormone receptor (TSHR) is a member of the 7 trans-membrane-spanning receptor (7TMR) family of cell surface receptors. TSHR-mediated hyperthyroidism is important in thyroid pathology. The development of small molecule antagonists of TSHR may lead to therapeutic approaches for TSHR-mediated hyperthyroidism caused by constitutively activating mutations or stimulating auto-antibodies associated with Graves' disease. Graves' disease is the leading cause of hyperthyroidism and is caused by autoantibodies that stimulate TSHR (TsAbs) causing thyroid growth and unregulated overproduction of thyroid hormones and existing treatments have liabilities (agranulocytosis). In addition, TSHRs are known to be expressed in multiple extrathyroidal tissues including bone, brain, kidney, testis, fat and cells of the immune system but the role of the TSHR in these tissues is not clear. Therefore, TSHR antagonists/inverse agonists could be used as probes of extrathyroidal TSHR function. Finally, TSHR inverse agonists, which are a subclass of antagonists that inhibit agonist-independent (or basal or constitutive) TSHR signaling, could be used to inhibit TSH-independent signaling in patients with recurrent or metastatic thyroid cancer who are receiving thyroid hormone to suppress TSH.
In collaboration between scientist from the NCGC and the NIDDK, a miniaturized HTRF high-throughput screen was developed. It's a cell based assay, where an anti cAMP antibody contains a fluorescent cryptate tag (excitation 337 nm; emission 620 nm) and the acceptor is cAMP-d2 (excitation 620 nm; emission 665 nm). When antibody and cAMP-d2 interact and are excited by a 337 nm light, a FRET occurs resulting in emission at 665 nm. The assay is competition between cAMP-d2 and cAMP (from the cell lysate). The homogeneous protocol allows for one step dispense after stimulation that is automation friendly. In order to confirm specificity of the compounds to the TSHR, a confirmatory assay was conducted on a similar family member, the Luteinizing Hormone (LH) receptor, transfected into a HEK 293 cell line, using an orthogonal detection technology to measure cAMP stimulation: antibody-based Homogeneous Time Resolved Fluorescence (HTRF).
NIH Chemical Genomics Center [NCGC]
NIH Molecular Libraries Probe Centers Network [MLPCN]
Assay Provider: Marvin Gershengorn, NIDDK
Homogeneous Time Resolved Fluorescence (HTRF) cAMP Assay. HEK 293 cells stably transfected with a vector containing the LH receptor and maintained under hygromycin selection were obtained from the laboratory of Dr. Marvin Gershengorn. Compounds were assayed using a HTRF cAMP detection kit (Cisbio) on the LH receptor transfected cell line. Briefly, 750 cells were plated in 2.5 ul/well of complete media (DMEM containing 10 % FCS, and 100 uM RO 20-1724) in 1536 well solid bottom white plates and 23 nl/well compound in DMSO solution or controls was added. Following 30 minute incubation at room temperature, 2.5 ul/well of labeled d2 cAMP and 2.5 ul/well of anti-cAMP antibody (both diluted 1:20 in lysis buffer) were added to each well using a flying reagent dispenser (Aurora Discovery, San Diego) . Plates were measured using the Envision plate reader (PerkinElmer, Boston, MA) with excitation at 330 nm and emissions of 615 nm and 660 nm.
% is set by controls: 0 for no effect and ±100 for the full control effect; potency is the fitted concentration of half-maximal effect.

| SMILES | Potency | activity change, negative = inhibition |
| --- | --- | --- |
| COC(=O)C1=C(c2ccc(OC(F)(F)F)cc2)C[C@@H]2CC[C@H]1N2C(=O)N1CCC(C)CC1 |  | -4.89% (inactive) |
| C[C@]12CC[C@H]3C(CCC4(O)CC(O)CC[C@]34C=O)C1=CC[C@H]2c1ccc(=O)oc1 (stereo not given in full) |  | -4.69% (inactive) |
| Oc1ccc(-[n+]2c(-c3ccccc3)cc(-c3ccccc3)cc2-c2ccccc2)cc1 | 39.8 µM (active) |  |
| Cc1ccc(C[n+]2c(-c3ccc(C)cc3)cc(-c3ccc(C)cc3)cc2-c2ccc(C)cc2)cc1 | 37.9 µM (active) |  |
| COc1ccc(-[n+]2c(-c3ccccc3)cc(-c3ccc(C)cc3)cc2-c2ccccc2)cc1 |  | -4.98% (inactive) |
| CN(C)CC1Oc2ccccc2OC1(O)c1ccccc1 (stereo not given) |  | -2.31% (inactive) |
| CC(=O)c1ccc2c(c1)C1C(Cl)C(Sc3ccccc3[N+](=O)[O-])CC1C(C(=O)O)N2 (stereo not given) |  | -4.58% (inactive) |
| COc1cc2c(cc1/C=C/[N+](=O)[O-])OCO2 |  | -4.92% (inactive) |
| COC(=O)C1=C(c2ccc(-c3ccccc3)c(F)c2)C[C@@H]2CC[C@H]1N2C(=O)NCC1CC1 |  | -6.08% (inactive) |
| O=C(C1CCN(c2nc3ccc(Br)cc3s2)CC1)N1CCC2(CC1)OCCO2 |  | -2.84% (inactive) |
| COC(=O)C1=C(c2ccc(-c3ccccc3)c(F)c2)C[C@@H]2CC[C@H]1N2C(=O)N1CCOCC1 |  | -5.52% (inactive) |
| C[C@H]1O[C@@H](OC2CC[C@]3(C=O)[C@H]4CC[C@]5(C)[C@@H](C6=CC(=O)OC6)CC[C@]5(O)[C@@H]4CC[C@]3(O)C2)CC2OC(C)(C)OC21 (stereo not given in full) |  | -0.216% (inactive) |
| N#CC(C#N)=NNc1ccc(-n2ccc(C(F)(F)F)n2)cc1 |  | -4.9% (inactive) |
| OCC[n+]1c2ccccc2nc2ccc(N3CCOCC3)cc21 |  | -8.16% (inactive) |
| Cc1ccc(-c2cc(-c3ccccc3)cc(-c3ccccc3)[n+]2-c2ccccc2)cc1 | 42.6 µM (active) |  |
